Screen size: about 65,000 compounds; about 3,600 (5.5%) were called active. For the sample, actives were picked, then their nearest neighbours and some compounds at random. A number with no mark means an inactive call.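 Rule for the calls: active = at 10 µM, mean starting fluorescence two-fold or more over control wells; inactive = the rest.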
assay: intrinsic fluorescence of library compounds, ex339/em460 – biochemical, MLSMR library, data from DPM-DC assay, artefact control, profiling panel (AID 709); settings: compound autofluorescence, ex339/em460 nm, NADH buffer; at 10 µM; stronger effect = higher value; 1 = no-compound wells, NADH background;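 note: signal is the first read of a kinetic run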

| Structure (SMILES) | fluorescence fold increase |
| --- | --- |
| CCCCC(=O)Nc1ccc2c(c1)OCCO2 | 1.08 |
| c1ccc(COc2nsnc2N2CCOCC2)cc1 | 1.12 |
| Cc1cc(N2CCCC2)n2nc(C)c(-c3ccccc3)c2n1 | 1.68 |
| COc1ccccc1NC(=O)CN1CCN(S(=O)(=O)c2ccc(Br)cc2)CC1 | 1 |
| CCOC(=O)c1cc2n(c1N)-c1ccccc1C2=O | 1.16 |
| N#Cc1nc(-c2ccc(OCc3ccccc3)cc2)oc1NCCCN1CCOCC1 | 3.88 (active) |
| Cc1cc(C)nc(SCc2nnc(SCC(=O)OC3CCCCC3)o2)n1 | 1.08 |
| CCOC(=O)c1sc2nc(CSCC(=O)OCc3ccc(C(=O)OC)o3)[nH]c(=O)c2c1C | 1.46 |
| CCn1c(=O)cc(SCC(=O)NCc2ccc3c(c2)OCO3)c2ccccc21 | 1.2 |
| COc1cc2ccccc2cc1C(=O)Nc1ccc(S(=O)(=O)Nc2cc(C)on2)cc1 | 1.32 |
| CCOC(=O)c1[nH]cnc1C(=O)NC1CCCCC1 | 1.07 |
| Cc1ccc(-c2c3c(=O)n(C)c(=O)n(C)c3cn2-c2ccccc2O)cc1 | 3.24 (active) |
| COc1ccc(OC)c(C(=O)c2coc3ccc(O)c(CN4CCOCC4)c23)c1 | 1.03 |
| O=C(Nc1ccc(-c2nnc(-c3ccccc3)o2)cc1)C1CCCO1 (centres undefined) | 1.79 |
| CCCCCCn1c(CN2CCCCC2)nc2c1c(=O)n(C)c(=O)n2C | 1.13 |
| O=C(CC1N=C2c3ccccc3N=C(SCc3ccccc3Cl)N2C1=O)NCc1ccco1 (centres undefined) | 1.58 |
| CCOc1ccccc1NC(=O)CCN1CCN(S(=O)(=O)c2ccc(OC)cc2)CC1 | 1 |
| CCOc1cc(C2C(C(=O)OC)=CN(C3CCCC3)C=C2C(=O)OC)cc(Br)c1O | 2.88 (active) |
| Cc1cc(C)c2c(n1)nn1c(-n3ccnc3)cc(C)nc21 | 3.27 (active) |
| Cc1cc(C(=O)CC#N)c(C)n1CC(F)(F)F | 1.05 |
| Cc1nnc(SCC(=O)Nn2cnnc2)s1 | 1.03 |
| CCn1ncc(C2=NOC(C(=O)N3CCN(c4ccccc4)CC3)C2)c1C (centres undefined) | 1.14 |

| Structure (SMILES) | fluorescence fold increase |
| --- | --- |
| CC1CN(C(=O)c2ccc3c(c2)OCO3)OC(c2ccccc2)O1 (centres undefined) | 1.07 |
| CCCc1[nH]nc2c1C(c1c(C)nn(-c3ccccc3)c1Cl)C(C#N)=C(N)O2 (centres undefined) | 1.09 |
| CN(C(=O)c1ccno1)c1nnc(-c2cccnc2)s1 | 1.68 |
| O=C(Nc1nncs1)c1ccccc1NS(=O)(=O)c1cccs1 | 2.5 (active) |
| O=C(c1ccco1)N1CCN(c2cccc(Cl)c2)CC1 | 1.03 |
| CCOc1ccccc1N(CC(=O)Nc1ccccc1C(=O)OC)S(C)(=O)=O | 1.11 |
| O=C(OCC(=O)N1CCN(C(=O)c2ccco2)CC1)c1ccccc1Cc1ccccc1 | 0.99 |
| CCCOC(=O)Nc1sc2c(c1C(=O)OCC)CCC2 | 1.1 |
| CCc1c(C)sc(NC(=O)c2ccc(Br)o2)c1C(=O)OC | 2.8 (active) |
| Cc1ccc(S(=O)(=O)c2c(N)n(C)c3nc4ccccc4nc23)cc1 | 3.95 (active) |
| O=C(CSc1nc2ncccc2[nH]1)Nc1ccc2c(c1)OCCO2 | 1.01 |
| CCCc1nc(-c2ccccc2O)n(-c2ccccc2)n1 | 1.12 |
| COc1ccc(CCN(Cc2cc3cccc(C)c3[nH]c2=O)C(=O)N2CCCC2)cc1OC | 1.08 |
| O=C(Nc1ccccc1)Nc1ccccc1C(=O)NCc1ccco1 | 1.65 |
| Cc1cccc(N2CC(C)Cn3c2nc2c3c(=O)n(CC(=O)OCc3ccccc3)c(=O)n2C)c1 (centres undefined) | 1.1 |
| NC(=NC(=O)c1ccccc1)C1=C(O)CCC1=O | 1.14 |
| CC(=O)NC1=NC(=O)CS1 | 1.08 |
| N#Cc1c2c(c(-c3ccccc3)[nH]c1=O)CCCC2 | 1.02 |
| O=C1NC2(CCCCC2)N=C1c1ccccc1 | 1.08 |
| Fc1cc(F)c2nc(N3CCOCC3)sc2c1 | 1.07 |
| COC(=O)c1sc(NC(=O)c2ccc(OC)cc2OC)nc1C | 2.06 (active) |
| O=C(Nc1c2c(nn1-c1ccc(F)cc1)CS(=O)C2)C12CC3CC(CC(C3)C1)C2 (centres undefined) | 1.05 |

| Structure (SMILES) | fluorescence fold increase |
| --- | --- |
| CCOC(=O)/C=c1\s/c(=C\c2ccccc2OC)c(=O)n1CC(=O)N1CCOCC1 | 1.14 |
| Cc1cc2nc(-c3ccc(NC(=O)c4cccnc4)cc3)oc2cc1C | 2.26 (active) |
| Cc1cc(C)c2cc(CN(Cc3cccs3)Cc3nnnn3CC3CCCO3)c(=O)[nH]c2c1 (centres undefined) | 1.16 |
| CC(C)C(C(=O)NC1CCCCC1)N(CC1CCCO1)C(=O)CNS(=O)(=O)c1ccc(F)cc1 (centres undefined) | 1.11 |
| Cc1ccc(C(=O)COc2cccc(NC(=O)c3ccco3)c2)cc1 | 1.18 |
| CCOc1ccc(C(CC(=O)O)NC(=O)COc2ccccc2)cc1 (centres undefined) | 1.07 |
| CCC(=O)N(Cc1cc2cc(OC)ccc2[nH]c1=O)c1ccccc1C | 3.71 (active) |
| CC1(C)Cc2cccc(OCC(=O)Nc3nccs3)c2O1 | 1.08 |
| CN(c1ccc(C(=O)N2CCc3ccccc3C2)cc1)S(C)(=O)=O | 1.11 |
| CC1(C)C(=O)Nc2ccccc2N1C(=O)COC(=O)Cn1cnc2ccccc2c1=O | 1.03 |
| Cc1ccc(OCC(=O)Nc2ccc(-c3nnc(-c4ccco4)o3)cc2)cc1 | 1.37 |
| COc1cc(OC)cc(C(=O)Nc2ncc3c(n2)CC(C)(C)CC3=O)c1 | 1.1 |
| CCN(CC(=O)NC(C)C)C(=O)CCNC(=O)c1ccc(Cl)cc1 | 1.13 |
| O=C(Cn1c(-c2ccccn2)nc2ccccc21)NCCN1CCOCC1 | 1.39 |
| COc1ccc(OC)c2c1sc(=NC(=O)CN1C(=O)CCC1=O)n2C | 1.13 |
| O=C(O)C1CCN(S(=O)(=O)N2CCOCC2)CC1 | 1.1 |
| CCOC(=O)N1CCN(Cc2oc(CO)cc(=O)c2O)CC1 | 1.04 |
| Cc1c(C)c2cc3c4c(oc3c(C)c2oc1=O)CCCC4 | 1.64 |
| CCOc1ccc2[nH]c(=O)c(CN(Cc3nnnn3CCc3ccccc3)CC3CCCO3)cc2c1 (centres undefined) | 1.82 |
| O=C1C(C=NCC2CCCO2)=C(O)c2ccccc21 (centres undefined) | 1.09 |
